Measurements as given in ChEMBL document CHEMBL4513216, “Probing the Open Global Health Chemical Diversity Library for Multistage-Active Starting Points for Next-Generation Antimalarials” (ACS Infect Dis, 2020).
Among all 68,000 compounds or so, about 2,700 (4%) showed an effect of 50% or more. Many of the other results were omitted from the sample, so strong results are more common in it than they were.

What follows are compounds tested on Plasmodium berghei (assay: Screen against P. berghei liver stage (PbLuc), transformed with Luciferase, at 2uM). Conditions: tested at 2 uM.
Type: functional, HepG2
For `O=C(NCC1CC1)C1CN(C(=O)c2ccnnc2)CC12CCOCC2` (stereo unspecified), the INHIBITION was 59.59%. Work on `c1cnc(NC[C@@H]2CCC[C@@H]3CN(Cc4cccnc4)C[C@@H]32)nc1` yielded an INHIBITION of 7.08%. `Cn1cc(C(=O)NCc2cn3c(n2)CN(Cc2ccncc2)CC3)cn1` gave an INHIBITION of 12.38%. `Cc1noc(C(C)C)c1C(=O)NCCCN1CCCCCC1=O` showed an INHIBITION of 77.68%. `CO[C@@H]1CC[C@H]2[C@H]1OCCN2C(=O)c1ccc(C)nc1` gave an INHIBITION of 29.89%. `CCOCCN1CCCC1CS(N)(=O)=O` (stereo unspecified) was tested, and the INHIBITION was -7.76%. Compound `Cc1nc(C(=O)N2CC[C@@]3(C[C@@H](NS(C)(=O)=O)CCO3)C2)cs1` has an INHIBITION of 68.95%. With `Cc1nc(-c2ccccc2)n(CC(=O)NCC(C)C)n1` the INHIBITION was 26.4%. Compound `COc1ccc(CN2CCc3ncnc(OC(C)C)c3CC2)cc1` has an INHIBITION of 10.69%. `CN(C(=O)Cc1cccs1)C1CCN(c2ccccn2)CC1` showed an INHIBITION of 16.89%. With `Cc1ccc(CN2C[C@H]3CN(C(=O)c4ccno4)CCN3C2=O)cc1` the INHIBITION was 2.66%. Work on `CCCNC(=O)C1(CC2CC(c3ccccc3OC)=NO2)CCOCC1` (stereo unspecified) yielded an INHIBITION of 51.57%. In the case of `Nc1nc(C(=O)NCC2CCC3(CCNCC3)CO2)cs1` (stereo unspecified), the INHIBITION is reported as -51.85%. With `CCCC(=O)N(CCCN1CCOCC1)c1nc2c(C)c(C)ccc2s1` the INHIBITION was -3.67%. Compound `O=C(NCC1CCN(CCc2ccccc2)C1)NCC1(O)CCC1` (stereo unspecified) has an INHIBITION of -69.19%. With `c1ccc(CCN2CCOC(Cn3cccn3)C2)nc1` (stereo unspecified) the INHIBITION was 23.71%. With `CCc1nc(CNC(C)(CO)C2CCCCC2)no1` (stereo unspecified) the INHIBITION was 17.89%. `COC(=O)CN(C(=O)C(C)c1c(F)cccc1F)c1cccc(C)n1` (stereo unspecified) was tested, and the INHIBITION was -23.76%. `CC(C)(C)CN1CCC[C@H]1c1nc(-c2cncnc2N)no1` showed an INHIBITION of -10.21%. With `Cc1cnn(CC(C)NCc2ccc(OCc3cccnc3)cc2)c1` (stereo unspecified) the INHIBITION was 16.18%. With `O=S(=O)(NC1=NCN(CCc2cccs2)CN1)c1ccccc1` the INHIBITION was 18.22%. For `CC(C)Cc1noc(CN(C)C[C@]2(O)CCCN3CCCC[C@@H]32)n1`, the INHIBITION was 58.09%. Compound `O=C(c1ccc2c(c1)COC2)N1CCC(Nc2cccnn2)CC1` has an INHIBITION of 31.19%. In the case of `Cc1n[nH]c(C)c1NC(=O)CN1CCOC(Cn2cccn2)C1` (stereo unspecified), the INHIBITION is reported as 37.52%. `COc1c(C2CCCN2C(=O)c2ccnc(N(C)C)c2)c(C)nn1C` (stereo unspecified) showed an INHIBITION of 30.91%. `CS(=O)(=O)Cc1ccc(Cl)cc1NCc1ccccc1F` was tested, and the INHIBITION was 0.13%. With `Cc1nc(NC(=O)c2nn(-c3ccc(F)cc3C)cc2O)n[nH]1` the INHIBITION was 2.82%. In the case of `c1cc(CN2CCOCC3(C2)CN(Cc2nccs2)CCO3)ccn1` (stereo unspecified), the INHIBITION is reported as 24.93%. Work on `CCS(=O)(=O)N1CCOC2(CCCN(c3cccc(C#N)c3)C2)C1` (stereo unspecified) yielded an INHIBITION of 56.76%. Work on `CCC(c1nc(CC(C)C)nn1-c1ccccn1)n1cccn1` (stereo unspecified) yielded an INHIBITION of -72.12%. `CC(C)N(Cc1ccc(C#N)cc1)Cc1nnsc1Cl` gave an INHIBITION of 22.34%. Compound `CSc1cc2c(cc1NC(=O)N(C)Cc1ccncc1)OCCO2` has an INHIBITION of -10.36%. Work on `CS(=O)(=O)NCCC(=O)N1Cc2cnc(-c3ccccc3)nc2C1` yielded an INHIBITION of -49.29%. For `O=C([C@@H]1C[C@H]2[C@H](CCN2Cc2nccs2)O1)N1CCOCC1`, the INHIBITION was -16.93%. With `Cc1ccc(N2CC[C@@H]3O[C@@H](COCc4cccnc4)CC[C@@H]32)nn1` the INHIBITION was -64.19%. For `CN1C(=O)C2(CC(=O)Nc3c2cnn3C(C)(C)C)c2c(Cl)cccc21` (stereo unspecified), the INHIBITION was -20.78%. With `CCc1ncncc1C(=O)NCCNS(=O)(=O)c1ccc(C)cc1` the INHIBITION was -41.64%. For `COCCC(=O)N1CCc2cc(Cl)cc(Cl)c2C1`, the INHIBITION was -10.6%. Compound `Cc1ccc(F)c(NS(=O)(=O)c2cc3c(c(C(=O)O)c2)OCCO3)c1` has an INHIBITION of -45.83%. Compound `CN1CCN(c2ccccc2CNC(=O)CSC(F)(F)F)CC1` has an INHIBITION of -14.36%. Compound `CC(C)Nc1nc(-c2ccccc2)nc2c1CCN(C(=O)CC#N)CC2` has an INHIBITION of 27.22%. In the case of `CCn1cc(CN2CCN(CC(O)c3ccc(C)cc3C)CC2)c(C)n1` (stereo unspecified), the INHIBITION is reported as 54.9%. `Cc1nc(CNCC2CCCN2c2cccnn2)no1` (stereo unspecified) was tested, and the INHIBITION was -12.31%. In the case of `COc1cccc(OCCCc2cncc(C(N)=O)c2)c1`, the INHIBITION is reported as 61.08%. `CCc1nc(CN2CCCC(N(C)CCc3cccs3)C2)no1` (stereo unspecified) gave an INHIBITION of -14.04%. With `O=C1N(Cc2ccccn2)C[C@H]2CN(S(=O)(=O)c3ccccc3)CCN12` the INHIBITION was 50.72%. Compound `Cc1cccc(CN2C[C@@H]3COC[C@]3(CNC(=O)c3cccn3C)C2)n1` has an INHIBITION of -26.91%. In the case of `O=C(CCC(=O)N1CCOCC1)NCc1cccnc1-n1cccn1`, the INHIBITION is reported as -15.37%. `O=C(O)CCn1ccc(=O)c2cc(F)ccc21` showed an INHIBITION of 55.73%. Compound `Cn1nc2c(cc1=O)CN(CCOc1ccccc1C#N)CC2` has an INHIBITION of -45.4%. `c1ccc(Cc2noc(CN3CCOC(Cn4cccn4)C3)n2)cc1` (stereo unspecified) was tested, and the INHIBITION was -0.6%.
